# Experimental data: PubChem BioAssay AID1719 (National Center for Advancing Translational Sciences (NCATS), 2009)
# The other results are listed elsewhere or left out. Inconclusive results are not listed. The source made the active and inactive calls.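 Rule for the calls: active = compounds whose electron micrographs showed tau fibrils broken into shorter filaments or fragments, graded high on fibril breakup; inconclusive = micrographs gave an unclear fibril picture; inactive = the rest.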
# Biological target: Microtubule-associated protein tau (Homo sapiens) (UniProt P10636)
# Assay: Transmission Electron Microscopy Assay for Inhibitors of Tau Fibrillization
# Details: recombinant tau K18 P301L (four-repeat tau fragment) fibrillization, TEM grading; hits give high values
# From the text: NIH Molecular Libraries Probe Production Network [MLPCN] NIH Chemical Genomics Center [NCGC] MLPCN Grant: X01 MH083262-01 Assay Provider: Carlo Ballatore, University of Pennsylvania NCGC Assay Overview: The microtubule-associated protein tau is an abundant protein in the axons of neurons that stabilizes microtubules. With its ability to modulate microtubule dynamics, tau contributes directly or indirectly, to key structural and regulatory cellular functions. Particularly important is the influence tau exerts on axonal transport, which allows signaling molecules, trophic factors and other essential cellular constituents to travel along the axons. Under pathological conditions, tau becomes sequestered into insoluble aggregates called neurofibrillary tangles. This phenomenon is believed to have pathological consequences by promoting axonal transport deficits that ultimately lead to synaptic dysfunction and neuronal loss. The ability of compounds to block tau fibrillization was visualized using transmission electron microscopy (TEM). Samples from the tau ThT confirmation assay treated with 100 uM compound (AID 1558) were centrifuged and imaged using TEM. […]
# Sequence of Microtubule-associated protein tau (Homo sapiens) (P10636 561-689 P618L limits assumed): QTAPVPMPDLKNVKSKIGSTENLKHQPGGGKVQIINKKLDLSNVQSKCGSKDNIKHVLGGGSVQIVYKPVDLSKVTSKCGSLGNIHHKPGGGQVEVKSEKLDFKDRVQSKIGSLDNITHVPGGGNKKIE
row,SMILES,"fibril grade (0 = clumped fibrils, 4 = only tiny pieces)"
1,CCN(CC)c1ccc2oc(=O)c(C)nc2c1,4 (active)
